The record followed here is PubChem BioAssay (NCATS).

Molecules are shown by their SMILES. Records with an inconclusive call do not appear. Unmarked numbers belong to inactive results. The call rests on the fitted dose curve; in most records, active means well fitted inhibition curve with a large enough effect; inconclusive means small, poorly fitted or top-dose-only effect; inactive means flat fitted curve, though single readings scatter.
On the % scale 0 is the no-effect control and ±100 the full control effect.

The target in the assay is Calcium and integrin-binding protein 1 (Homo sapiens) (UniProt Q99828). Description: Primary qHTS for Identification of Calcium Integrin Binding Protein 1 (CIB1) Competitor (AID 1508620).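 Further: GST tagged CIB1 binding a fluorescein labelled alphaIIb integrin peptide tracer; top concentration of the series differs between compounds.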 As to conditions: CIB1-GST / FITC-alphaIIb peptide fluorescence polarization; series mostly up to 114 µM; activity change, negative = inhibition: at the top concentration. A digest of the protocol: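 CIB1-GST (1 uM final) and compound incubated 15 min at room temperature before adding FITC-alphaIIb peptide tracer (100 nM final). Competition for binding read by fluorescence polarization (ex 480, em 540) after another 15 min at room temperature.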
Sequence of Calcium and integrin-binding protein 1 (Homo sapiens) (Q99828 whole entry, looked up): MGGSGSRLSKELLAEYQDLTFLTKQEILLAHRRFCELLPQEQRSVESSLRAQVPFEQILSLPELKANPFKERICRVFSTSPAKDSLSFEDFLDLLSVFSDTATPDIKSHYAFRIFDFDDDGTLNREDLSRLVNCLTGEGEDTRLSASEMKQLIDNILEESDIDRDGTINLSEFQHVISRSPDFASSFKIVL
As for `CC(=O)NC[C@H]1CN(c2ccc(N3CCSCC3)c(F)c2)C(=O)O1`, the “activity change, negative = inhibition” value was 4.29%.
In the case of `CC1(C)CCC2(C(=O)OC3OC(COC4OC(CO)C(O)C(O)C4O)C(O)C(O)C3O)CCC3(C)C(=CCC4C5(C)CCC(OC6OCC(O)C(O)C6O)C(C)(C)C5CCC43C)C2C1O` (stereo not drawn), the “activity change, negative = inhibition” value is 2.9% [at 30.2 µM].
On to `C=C1CC2OC(=O)C(COC)C2C(OC(=O)/C(C)=C\C)CC2(C)OC1=CC2=O` (stereo not drawn), for which the “activity change, negative = inhibition” value was -9.61% [at 57.7 µM].
In the case of `C/C=C(/C)C(=O)OC1CC(C)(C)CC2C3=CCC4C5(C)CCC(O[C@@H]6O[C@H](C(=O)O)[C@@H](O)[C@H](O)[C@H]6O[C@@H]6O[C@H](CO)[C@H](O)[C@H](O[C@@H]7OC[C@H](O)[C@H](O)[C@H]7O[C@@H]7O[C@H](CO)[C@@H](O)[C@H](O)[C@H]7O)[C@H]6O)C(C)(C)C5CCC4(C)C3(C)C(O)C(O)C12CO` (stereo partly drawn), the activity change, negative = inhibition is -2.71% [at 12.4 µM].
Take `CC(=O)NC(C(=O)O[C@H]1CCC(C)(C)[C@@H]2CC=C3C(=O)OCC3(O)[C@@]12C)C(C)C` (stereo partly drawn): the “activity change, negative = inhibition” value is -2.4% [at 57.7 µM].
For the compound `CCC(CC)C(=O)OC12C(OC(=O)C(C)C)C(C)C3(O)C(C=C(CO)CC4(O)C(=O)C(C)=CC43)C1C2(C)C` (stereo not drawn), the “activity change, negative = inhibition” value was 3.19% [at 57.7 µM].
With `CCCCNc1ncc2c(-c3ccc(S(=O)(=O)N4CCOCC4)cc3)nn(C3CCC(O)CC3)c2n1` (stereo not drawn) the figure was 0.0098%; with `COc1c(CCC(=O)O)cccc1O[C@@H]1O[C@H](CO)[C@@H](O)[C@H](O)[C@H]1O`, -4.01% [at 57.7 µM]; with `CC(C)(C)Sc1c(CC(C)(C)C(=O)O)n(Cc2ccc(Cl)cc2)c2ccc(OCc3ccc4ccccc4n3)cc12`, -11.7%.
For `Cn1ncc(Cl)c1-c1cc(C(=O)N[C@H](CN)Cc2ccc(F)c(F)c2)sc1Cl`, the “activity change, negative = inhibition” value is -18.7%.
For `CC(C)c1ccc(NC(=O)c2cccs2)c(-c2nc3ccccc3[nH]c2=O)c1` the value was -4.28%; for `C=CCCN1CCC2(CC1)CN(C(=O)c1c(F)cccc1F)c1ccc(Cl)cc12`, 2.55%.
`CC(C)(O)c1ccc2c(c1)ncn2-c1cccc(-c2ccccc2C#N)c1`: the “activity change, negative = inhibition” value was -1.66%.
On to `COc1cc2ncnc(Nc3ccc(O)c(Br)c3)c2cc1OC`, for which the “activity change, negative = inhibition” value is -3.82%.
For `N#Cc1ccc(-c2ccc(S(=O)(=O)Nc3cccc(N)n3)cc2)cc1` the value was 7.37%; for `COC(=O)C(Cc1ccc(OCCn2c(=O)sc3cc(C(=O)c4ccccc4)ccc32)cc1)C(=O)OC`, 0.17%.
With `CC(=O)OC1C(OC(=O)c2ccccc2)C2C(=C(C)CCC2(C)C)C23CCC(C)(C2)C(=O)CC13` (stereo not drawn), the “activity change, negative = inhibition” value is -2.95% [at 57.7 µM].
For `CC(C)(O)C(=O)N1CCN(c2ccc(C(F)(F)F)c(C3=C(c4c[nH]c5ccccc45)C(=O)NC3=O)c2)CC1`, the “activity change, negative = inhibition” value was 0.561%.
Regarding `CC[C@H]1CN(c2nc(N)c(C(N)=O)nc2Cl)CCN1C1CCN(Cc2ccc(Cl)cc2)CC1`, the “activity change, negative = inhibition” value is -3.05%.
Take `CC(C)c1cc(-c2ccc(F)c3ccccc23)nc(N)n1`: the “activity change, negative = inhibition” value is 1.88%.
For the compound `c1ccc(-c2ccc(CNc3nc(-c4ccccn4)nnc3-c3ccccc3)cc2)cc1`, the “activity change, negative = inhibition” value was -5.01%.
With `O=C(CNC(=O)c1cccc(C(F)(F)F)c1)N[C@@H]1CCN(Cc2ccc(Cl)cc2)C1` the figure was 2.37%; with `COc1cc(CCc2ccc(OCC=C(C)C)cc2)cc(OC)c1OC`, 1.34% [at 57.7 µM].
As for `Cc1csc(N(C(=O)CSc2ccc(-c3ccccc3)nn2)C2CC2)n1`, the “activity change, negative = inhibition” value was -3.79%.
`Cc1ccc(N2CCN(S(=O)(=O)N3CCCCC3)CC2)c(C)c1`: the “activity change, negative = inhibition” value was 3%.
`Fc1ccc(CN2CCC(Nc3ccc(C(F)(F)F)nn3)CC2)cc1F`: the “activity change, negative = inhibition” value is -6.17%.
As for `C=C1C(=O)O[C@@H]2C3C(=C(C)[C@@H](O)[C@@H](OC(=O)/C(=C/C)COC(C)=O)[C@@H]12)C(=O)[C@H]1O[C@@]31C` (stereo partly drawn), the “activity change, negative = inhibition” value was -2.57% [at 57.7 µM].
With `Cc1cc(-c2cnc(N)c3c(-c4ccc5scnc5c4)csc23)n(C)n1` the figure was 2.28%.
Regarding `CCCCCCOC(=O)/N=C(\N)c1ccc(NCc2nc3cc(C(=O)N(CCC(=O)OCC)c4ccccn4)ccc3n2C)cc1`, the “activity change, negative = inhibition” value was -3.98%.
Consider `C/C=C/CCC1Cc2cc(O)c(CCCC)c(O)c2C(=O)O1` (stereo not drawn), for which the “activity change, negative = inhibition” value was 3.06%.
As to `NS(=O)(=O)c1ccc(NC(=O)Nc2ccc(F)cc2)cc1`, the “activity change, negative = inhibition” value was 4.61%.
`CC(C)c1c(O)ccc2c1CC[C@H]1C(C)(C)CCC[C@]21C`: the “activity change, negative = inhibition” value is 4.95%.
As for `C/C(=C\CO[C@@H]1O[C@H](CO[C@H]2OC[C@](O)(CO)[C@H]2O)[C@@H](O)[C@H](O)[C@H]1O)C(C)(C)O`, the “activity change, negative = inhibition” value was 5.11% [at 57.7 µM].
For `C=C1C(=O)O[C@@H]2C[C@@]3(C)C[C@@H](O)C[C@H](C)C3=C[C@H]12` the value was -0.0677%.
Consider `CC(C)c1cc2c(N3CCN(C4=NCC(C)(C)S4)CC3)ncnc2s1`, for which the “activity change, negative = inhibition” value was -0.39%.
With `O=C(Nc1nc2cc(C(F)(F)F)cc(NC3CC3)n2n1)c1cccnc1` the figure was 1.45%; with `CN1CCN(C2=Nc3ccccc3Nc3ccc(OS(=O)(=O)C(F)(F)F)cc32)CC1`, 1.49%.
For the compound `Nc1nc2c(c(N3CC[C@@H](N)C3)n1)CCCc1ccccc1-2`, the “activity change, negative = inhibition” value was 0.944%.
